CYP2C9 activ: activators of human CYP2C9; AID 1024; actives 1.4% (n = 96,000); P11712; activation factor at 5 µM; recombinant CYP2C9, luciferin-H conversion, luminescence; active compounds read high; factor 1 = untreated enzyme, 0 = blocked;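 active = activation factor of 2 or more for CYP2C9 at a 5 µM dose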
CYP2C9 inhib: human CYP2C9 inhibition | P11712 | CYP2C9 Supersomes, luciferin-H conversion, luminescence | inhibition, % at 5 µM | actives 20% (n = 96,000) | AID 777;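 active = blocking of liver enzyme CYP2C9 beyond about 50% at 5 µM, limit read from the data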
CYP2C19 act: increases human CYP2C19 enzyme activity. P33261. recombinant CYP2C19, luciferin-H EGE luminescence; active compounds read high; 0 = fully inhibited enzyme, 1 = untreated enzyme. activation factor at 5 µM. 96,000 tested, under 10 active. AID 1025;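 active = activation factor of at least 2 at 5 µM in the primary screen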
EphB4 ephrin blk: EphB4-ephrin-B2 interaction antagonism; EphB4 LBD / TNYL-RAW-Alexa532 peptide, fluorescence polarization; actives 0.15% (n = 97,000); inhibition, % at 7 µM; AID 720; P54760;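 active = inhibition above the screen-wide mean inhibition plus 3 SD, cut at about 15% in these data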
Target sequence (P54760 whole entry, looked up, the tested form may be a part): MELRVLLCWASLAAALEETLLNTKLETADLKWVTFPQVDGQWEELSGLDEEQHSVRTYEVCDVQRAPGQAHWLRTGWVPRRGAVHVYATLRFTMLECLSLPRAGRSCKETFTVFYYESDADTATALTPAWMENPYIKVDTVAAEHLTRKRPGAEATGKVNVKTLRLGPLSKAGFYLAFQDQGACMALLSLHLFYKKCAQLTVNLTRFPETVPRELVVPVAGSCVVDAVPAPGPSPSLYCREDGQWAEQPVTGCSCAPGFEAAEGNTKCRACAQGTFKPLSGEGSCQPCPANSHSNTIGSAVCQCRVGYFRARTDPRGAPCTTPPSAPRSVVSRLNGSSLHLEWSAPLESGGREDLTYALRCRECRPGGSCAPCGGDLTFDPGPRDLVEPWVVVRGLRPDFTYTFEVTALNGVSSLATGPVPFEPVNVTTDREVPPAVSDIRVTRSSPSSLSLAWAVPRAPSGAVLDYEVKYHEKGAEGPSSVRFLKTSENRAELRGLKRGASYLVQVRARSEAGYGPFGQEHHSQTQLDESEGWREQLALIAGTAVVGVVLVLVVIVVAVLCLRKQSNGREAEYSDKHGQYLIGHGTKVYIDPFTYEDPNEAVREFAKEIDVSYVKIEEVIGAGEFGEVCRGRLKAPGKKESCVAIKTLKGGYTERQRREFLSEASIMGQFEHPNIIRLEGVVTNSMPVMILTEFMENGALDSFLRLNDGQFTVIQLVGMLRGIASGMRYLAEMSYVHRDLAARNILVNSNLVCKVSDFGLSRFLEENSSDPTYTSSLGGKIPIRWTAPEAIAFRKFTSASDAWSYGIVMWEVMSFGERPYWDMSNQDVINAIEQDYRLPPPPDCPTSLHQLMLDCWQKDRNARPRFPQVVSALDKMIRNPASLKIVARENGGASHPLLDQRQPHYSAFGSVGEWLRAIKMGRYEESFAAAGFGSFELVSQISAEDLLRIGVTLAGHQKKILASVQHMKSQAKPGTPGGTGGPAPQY
CYP2C19 inh: inhibitors of human CYP2C19. actives 21% (n = 96,000). inhibition, % at 5 µM. CYP2C19 Supersomes, luciferin-H EGE luminescence, 30 min;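 active = CYP2C19 inhibition above a set limit at 5 µM in the primary screen, cut at about 50% in these data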
Hits are given with their value; i = inactive; nt = no result given. In the library only some 27% were active in any assay of this set; here they are far more common.

SMILES	CYP2C9 activ	CYP2C9 inhib	CYP2C19 act	EphB4 ephrin blk	CYP2C19 inh
COc1ccc(NC(=O)/C=C/c2cc(Br)ccc2OC)cc1	i	i	i	i	i
CCC(=O)c1cc(-c2nc3ccccc3n2C)n(C)c1	i	65.0	i	i	56.3
O=C(NCCCn1ccnc1)Nc1cccc(Cl)c1	i	100	i	i	96
Cc1cc2ccccc2nc1SCC(=O)N1c2ccccc2CC1C (stereo unspecified)	i	i	i	i	i
Cn1c(CSc2nc3ccccc3s2)nnc1SCC(=O)NCCCN1CCOCC1	nt	nt	nt	i	nt
CS(=O)(=O)N1N=C(c2ccc(Br)cc2)CC1c1cccs1 (stereo unspecified)	i	i	i	i	92
CC(C)(C)C(=O)NC1CCN(S(C)(=O)=O)CC1	nt	nt	nt	i	nt
O=C(Nc1ccc(N2CCN(C(=O)c3ccccc3)CC2)cc1)c1ccc(Br)o1	i	i	i	i	i
COc1ccc(CNc2ccc3c(c2)nc(C)n3C)cc1	i	i	i	i	58
O=C(CCCc1ccccc1)Nc1cccnc1	i	50.3	i	i	74.9
O=C1N=C(N2CCCCC2)SC1=C1CCCC1	i	i	i	i	i
CC(OC(=O)c1ccncc1)C(=O)Nc1cccc(Cl)c1 (stereo unspecified)	i	63	i	i	75
COc1ccc(S(=O)(=O)NCCSC(C)(C)C)c(Cl)c1Cl	3.2	i	i	i	94
CN(C)c1ccc(N=c2sc3ccccc3n2C)cc1	i	76.8	i	i	97.5
Cn1c(-c2ccc(Cl)cc2)ccc(C#N)c1=O	i	i	i	i	i
CC(C)Cc1nc(N2CCOCC2)c(C#N)c2c1COC(C)(C)C2	i	67.6	i	i	85.2
Cn1cc(-c2nnnn2-c2ccc(Cl)cc2)c(=O)c2ccccc21	i	i	i	i	i
C=C(C)CSc1nnc([C@@H](NC(=O)OC(C)(C)C)C(C)CC)o1 (stereo partly specified)	i	52.0	i	i	83.0
Cc1ccc(Cn2cnc3ccccc32)cc1	i	57.9	i	i	77.3
COc1ccc(Cl)cc1NC(=O)CCn1cnc2ccccc2c1=O	2.3	i	i	i	66
CCOC(=O)c1c(NC(=O)c2ccccc2)sc2c(O)c(CN(CC)CC)ccc12	i	i	i	i	i
COc1cc(CNCCc2c[nH]c3ccccc23)ccc1OCc1ccc(F)cc1	i	i	i	i	62.7
O=C(NC1CCCc2ccccc21)C1CCN(S(=O)(=O)c2cccc3nsnc23)CC1 (stereo unspecified)	i	i	i	i	i
CCOC(=O)Nc1ccc2c(c1)N(C(=O)CCN1CCOCC1)c1ccccc1S2	i	i	i	i	65
O=C(C1CCN(C2CC(=O)N(c3cccc(Cl)c3)C2=O)CC1)N1CCCCCC1 (stereo unspecified)	i	i	i	i	i
SMILES	CYP2C9 activ	CYP2C9 inhib	CYP2C19 act	EphB4 ephrin blk	CYP2C19 inh
CCCCN(C)CCCNC(=O)Cn1c(=O)sc2ccccc21	i	i	i	nt	i
CCOCCn1c(CN(Cc2ccccc2)Cc2ccccc2)nc2c1c(=O)n(C)c(=O)n2C	i	94	i	i	76
CS(=O)(=O)Nc1ccc(C(=O)NCCC2=CCCCC2)cc1	i	i	i	i	i
CCS(=O)(=O)N1CCCC(C(=O)NCCCOC(C)C)C1 (stereo unspecified)	i	i	i	i	i
COCCN(CCOC)Cc1cc(=O)oc2cc3c(cc12)CCC3	i	i	i	i	76.9
COC(=O)C1C(=O)c2c([nH]c(C(=O)OC3CCCC3)c2C)CC1C (stereo unspecified)	i	i	i	i	i
CCOC(=O)c1sc2nc(CC(=O)OC)nc(NCc3ccc(Cl)cc3)c2c1C	i	i	i	i	i
CCN1CCN(c2ncc(C(=O)N3CCCc4ccccc43)c3ccccc23)CC1	i	i	i	nt	81
COc1ccccc1Nc1nc(-c2sc(NC(=O)c3cccc(Cl)c3)nc2C)cs1	i	i	i	i	i
N#Cc1cc(C#N)c(N2CCN(c3cccc(Cl)n3)CC2)nc1N	i	i	i	i	97.8
CC(C)(C)c1ccc(S(=O)(=O)Nc2cccnc2)cc1	i	i	i	i	62
O=C(NC1CC2CCCC(C1)N2C(=O)Nc1ccc(Cl)c(C(F)(F)F)c1)C1CC1 (stereo unspecified)	i	i	i	i	i
Cc1cc(OCC(=O)NCC(C)C)cc(C)c1Br	i	i	i	i	i
O=C(NCCN1CCOCC1)c1ccc(Cl)cc1	i	i	i	i	i
COC(=O)CSC1=C(C#N)C(c2sccc2C)CC(=O)N1 (stereo unspecified)	nt	nt	nt	i	nt
CCOC(=O)C1=C(C)NC(SCc2cc(=O)[nH][nH]2)=C(C#N)C1c1cccs1 (stereo unspecified)	i	78.7	i	i	90.3
CCOc1ccc(Nc2oc(-c3ccccc3Cl)nc2C#N)cc1	i	76.5	i	i	i
Cc1cc(N2CCCCC2)nc2ccc(NC(=O)c3ccc(Br)o3)cc12	i	81	i	i	94
CC(C)c1cc(C(=O)Nc2sc3c(c2C#N)CCC3)no1	i	i	i	i	i
CCC(C)NC(=O)C1CCN(S(=O)(=O)c2cccc3cccnc23)CC1 (stereo unspecified)	3.2	i	i	i	i
CC1Cc2ccccc2N1C(=O)CSc1nc2c(c(=O)n(C)c(=O)n2C)n1Cc1ccccc1 (stereo unspecified)	i	96	i	i	76
O=C(CSc1ccccc1)Nc1ccc(S(=O)(=O)NCC2CCCO2)cc1 (stereo unspecified)	i	91	i	i	i
Cn1ncc(Br)c1C(=O)Nc1ccc(F)cc1F	nt	nt	nt	i	nt
COc1ccc(Cn2c(C)c(C)c(C#N)c2NC(=O)Nc2cccc(C)c2)cc1	i	i	i	i	i
CCOC(=O)c1sc(NCCNc2nc(C)c(C(=O)OCC)s2)nc1C	i	i	i	nt	i
SMILES	CYP2C9 activ	CYP2C9 inhib	CYP2C19 act	EphB4 ephrin blk	CYP2C19 inh
O=C(CN1CCCN(Cc2ccc(F)cc2Cl)C1=O)NC1CCCCCC1	i	i	i	i	i
COc1ccc(Br)cc1/C=C/C(=O)Nc1c(C)cccc1C	2.1	i	i	i	i
Cc1noc(C)c1S(=O)(=O)N1CCC(C(=O)N2CCN(Cc3ccc4c(c3)OCO4)CC2)CC1	i	i	i	nt	i
COc1ccccc1N/C(=N/S(=O)(=O)c1ccc(Cl)cc1)c1ccccc1	i	i	i	i	73.3
CS(=O)(=O)N(CC(=O)Nc1cc(Cl)ccc1Cl)c1ccccc1	i	65	i	i	i
COc1ccc(/C(O)=C2/C(=O)C(=O)N(Cc3cccnc3)C2c2ccncc2)cc1F (stereo unspecified)	i	i	i	i	i
CCNc1nc(SC(C(C)=O)C(C)=O)nc(N(C)C)n1	i	i	i	i	i
COc1ccc(C(=O)C[n+]2ccc3c(c2)nc(-c2cc(OC)c(OC)cc2OC)n3C)cc1	i	i	i	i	i
N#CC(c1ccc(Cl)nn1)c1ccccc1Cl (stereo unspecified)	i	i	i	i	i
